About 2,600 (16%) of roughly 16,000 compounds were called active. Roughly 20% stayed inconclusive and do not appear here. Calls follow the shape of the dose curve; as a rule, active = well fitted curve in the direction sought with a large enough effect; inconclusive = small, poorly fitted or top-dose-only effect, or effect the other way; inactive = no such curve, though single readings can be large or run the other way. The list is a sample of the results.
molecular target: Cytochrome P450 2D6 (Homo sapiens) (UniProt P10635); experiment: Cytochrome panel assay with activity outcomes; settings: recombinant CYP, pro-luciferin dealkylation, luminescence, p450-cyp2d6; series mostly up to 57.1 µM; activity, negative = inhibition: at the top concentration
% is scaled to controls: 0 for no effect and ±100 for the full control effect.

Cytochrome P450 2D6 (Homo sapiens), sequence (P10635 whole entry, looked up): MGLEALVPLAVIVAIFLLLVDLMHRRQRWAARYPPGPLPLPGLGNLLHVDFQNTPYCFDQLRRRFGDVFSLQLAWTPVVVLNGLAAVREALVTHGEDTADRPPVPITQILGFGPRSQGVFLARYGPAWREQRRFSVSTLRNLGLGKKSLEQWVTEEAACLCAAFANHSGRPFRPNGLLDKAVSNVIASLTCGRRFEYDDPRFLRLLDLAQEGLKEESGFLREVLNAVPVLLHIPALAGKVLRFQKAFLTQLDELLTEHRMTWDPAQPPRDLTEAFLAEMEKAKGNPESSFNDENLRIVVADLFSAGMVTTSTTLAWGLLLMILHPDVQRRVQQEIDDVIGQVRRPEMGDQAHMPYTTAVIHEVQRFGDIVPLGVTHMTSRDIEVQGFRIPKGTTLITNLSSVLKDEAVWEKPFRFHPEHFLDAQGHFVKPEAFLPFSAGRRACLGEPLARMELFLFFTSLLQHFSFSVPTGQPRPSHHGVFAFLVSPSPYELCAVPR

activity, negative = inhibition, inactive:
COc1ccc(CC(=O)NCc2ccccn2)cc1OC -3.31%
COc1ccc(OC)c2[nH]c(=O)c(CCNS(=O)(=O)c3ccccc3)cc12 7.03%
C#CCCCO/N=C1/C[C@@H](O)[C@@H](O)[C@@H]2[C@@H]3C(=O)N(C4CCCCC4)C(=O)[C@H]3CC[C@H]12 18.1% [at 11.4 µM]
Cc1cccc(Oc2coc3cc(OC(=O)c4cc5ccccc5oc4=O)ccc3c2=O)c1 3.71%
NC(N)=NC(N)=Nc1ccc(S(N)(=O)=O)cc1 4.99% [at 11.4 µM]
COCCn1c(=O)c(-c2cn(C)c3ccccc23)nc2cnc(Oc3ccccc3)nc21 8.26%
CCc1cc2c(=O)[nH]cnc2s1 12.4%
COC(=O)C1=C(C)NC(=O)NC1c1ccsc1 (stereo unspecified) 9.49%
CC(NC(=O)c1ccc(Cn2cc([N+](=O)[O-])cn2)o1)c1ccccc1 (stereo unspecified) -9.64%
CCC(C)(C)n1nnnc1C(C(C)C)N(CCCO)Cc1cc2cc(C)ccc2[nH]c1=O (stereo unspecified) -18.4%
O=c1c(-c2ccc(F)c(F)c2)nc2cncnc2n1C1CC1 -0.558%
COc1cccc(Nc2ncc3nc(C)c(=O)n(CCc4ccccc4)c3n2)c1 -2.27%
O=C(O)[C@@H]1[C@@H](C(=O)NCc2ccccn2)[C@@H]2C=C[C@@H]1O2 8.57% [at 11.4 µM]
O=C(O)/C=C\C(=O)Nc1ccc2c(c1)-c1ccccc1C2 8.73% [at 11.4 µM]
CCCCSc1nnc(-c2cc3c(C(F)(F)F)nn(C)c3s2)n1C -3.58%
CN1CCN(Cc2nc3cccc4c3c([n+]2[O-])-c2ccccc2-4)CC1 -3.37% [at 11.4 µM]
CC(C)Nc1cc(C(F)(F)F)nc(-c2ccccn2)n1 14.4%
O=c1c(-c2cccs2)nc2cncnc2n1C1CC1 -6.01%
Cc1sc2ccccc2[n+]1CCC(C)S(=O)(=O)[O-] (stereo unspecified) 10.3%
Cc1ccc(C)c(NC(=O)Cn2nnc(C(=O)Nc3c(C)cccc3C)c2N)c1 -25.4%
CCC(=O)Nc1c2c(nc3c1CCC3)CCCC2 -7.06%
O=[N+]([O-])c1cccnc1N1CCCCC1 6.64%
CC(C)Nc1nc(Oc2ccc(Cl)cc2)cc(C(F)(F)F)n1 -11.5%
O=C(c1cccc(F)c1)N1CCC2(CCCN(c3cccc(-c4ccccc4)c3)C2)CC1 -11.4%
Cc1cccc(NC(=O)CSc2nc(-c3ccccc3)c(C#N)c(=O)[nH]2)c1C -14.5%
CO[C@H]1[C@H](O[C@H]2O[C@@H](C)[C@@H](O[C@@H]3C[C@](C)(O)[C@H](OC(=O)CC(C)C)[C@H](C)O3)[C@@H](N(C)C)[C@@H]2O)[C@@H](CC=O)C[C@@H](C)[C@@H](O)/C=C\C=C/C[C@@H](C)OC(=O)C[C@H]1OC(C)=O 3.01% [at 25.6 µM]
CNc1oc(C)nc1S(=O)(=O)c1ccc(C)cc1 1.25%
O=C(N[C@@H](c1ccccc1)[C@@H]1C[C@H]1C(=O)O)OCc1ccccc1 9.66%
CC1(C)c2ssc(=S)c2-c2ccccc2N1C(=O)CSC1=NCCS1 -7.47%
COc1ccc(-n2c(=O)c(-c3ccc(Cl)cc3)nc3cnc(N4CCOCC4)nc32)cc1 -14.9%
OCCN(C=NC1=NN(c2cccc(C(F)(F)F)c2)CC1)CCO -7.95%
CC(=O)O[C@]1(C)N=NC2(CCCCC2)O1 -4.7% [at 11.4 µM]
C/C(CCN1CCCc2nc(C)c(C)cc21)=N\OC[C@@H](O)[C@@H]1O[C@@H]2OC(C)(C)O[C@@H]2[C@H]1O 1.91% [at 11.4 µM]
O=[N+]([O-])c1ccc(CSCc2ccc(Cl)cc2)cc1 -20.5% [at 11.4 µM]
CN1c2ccccc2C(C)(C)C12C=Nc1c(cc(N3CCOCC3)c3ccccc13)O2 (stereo unspecified) -25.9%
COc1cccc(Cn2c(=O)cnc3cnc(N(C)C)nc32)c1 -9.22%
CCNc1ncc2nc(-c3cn(C)c4ccccc34)c(=O)n(Cc3ccc(F)cc3)c2n1 -8.85%
O=S(=O)(c1ccccc1)N1CCC[C@@]2(CCN(c3ccccc3)C2)C1 -10.2%
C/C(=N\NC(=O)c1ccc(Br)cc1)c1ccccc1 -29.7%
Cc1ccc(CNC(=O)C2CC(c3ccccc3[N+](=O)[O-])=NO2)cc1 (stereo unspecified) -28%
COc1cc(NC(=O)c2cc3nc(-c4ccccc4)cc(-c4ccccc4)n3n2)cc(OC)c1OC 14.1%
Nc1ccc(S(=O)(=O)Nc2nccs2)cc1 5.42% [at 25.6 µM]
COc1ccc(NC(=O)N2CCC3(CC2)CCN(S(C)(=O)=O)CC3)cc1 -3.87%
COC(=O)c1cc(-c2ccccc2)sc1NC(=O)CN1C(=O)c2ccccc2C1=O -10.5%
COC(=O)c1[nH]c(C)c(/C(O)=C2\C(=O)C(=O)N(CCN(C)C)C2c2cccs2)c1C (stereo unspecified) 5.67%
O=c1cnc2cnc(N3CCOCC3)nc2n1C[C@H]1CCCO1 0.524%
O=C(Nc1ccc(N=Nc2ccccc2)cc1)c1ccc(Cl)cc1Cl 8%
Cc1ccccc1-c1nc(NC2CCNCC2)c2ccccc2n1 -3.84%

AC50, inactive:
CC1CCCC(NC(=O)CCn2c(=O)oc3ccccc32)C1C (stereo unspecified)
Nc1c(C(=O)NCc2ccccc2)sc2nc3c(cc12)C(=O)CCC3
CN(C)CCOC(=O)COc1ccc(Cl)cc1

AC50, active:
CC(C)(CNC(=O)c1ccc([N+](=O)[O-])c(Cl)c1)CNC(=O)c1ccc([N+](=O)[O-])c(Cl)c1 3.16 µM
COc1cc(COc2cc(N)c(Cl)cc2C(=O)CCC2CCN(CCNS(C)(=O)=O)CC2)cc(OC)c1 0.794 µM
CN1CCc2ccccc2[C@@H]1Cc1ccccc1NC(=O)c1sc2ccccc2c1Cl 0.0794 µM
N[C@@H](Cn1cc(I)c(=O)n(Cc2ccc(C(=O)O)cc2)c1=O)C(=O)O 2.51 µM
O=C(COc1ccc([N+](=O)[O-])cc1)Nc1ccc(C(=O)NCc2cccnc2)cc1 3.16 µM
CC1CC(C)CN(C/C=C/c2ccccc2[N+](=O)[O-])C1 (stereo unspecified) 0.631 µM
COc1ccccc1-c1nc(NCc2cccs2)c2ccccc2n1 1 µM
O=C(Cn1cccc1C(=O)c1ccccc1)NCc1cccs1 5.01 µM
Clc1ccccc1-c1ccc2ncnc(NCc3cccnc3)c2c1 6.31 µM
Cc1cc(-c2cccs2)nc(-n2cccc2)n1 14.1 µM

From PubChem BioAssay AID1851 (National Center for Advancing Translational Sciences (NCATS), 2009)
